RE007 growth inh: less growth of the S. pombe RE007 Vpr strain; S. pombe RE007 Vpr strain, BacTiter-Glo ATP luminescence, 24 h; Potency, µM (top dose mostly 92.2 µM), inactives show at the highest dose activity change, negative = less growth, hits mostly inhibitors; 360,000 tested, 0.21% active; active means well fitted falling curve with a large enough effect; inconclusive means small, poorly fitted or top-dose-only effect; inactive means no such curve, though single readings can be large or run the other way; further: nearly all actives have a fitted effect of over 50% in size
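Fission yeast strain RE007, carrying one chromosomally integrated HIV-1 vpr copy, was seeded at OD 0.01 in PMG+AL medium with 23 nL pinned compound. After 24 h at 30 °C and 99% humidity, viability was read by BacTiter-Glo luminescence.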
AmpC inh detg: inhibitors of E. coli AmpC beta-lactamase with detergent; P00811; AmpC hydrolysis of nitrocefin, absorbance 480 nm, 0.01% Triton; Potency, µM (doses to about 114 µM), inactives show at the top dose activity change, negative = inhibition, actives largely listed as inhibitors; 370,000 tested, 0.041% active; AID 485294;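 further: 0% = no-compound wells and -100% = no-enzyme wells; nearly all actives have a fitted effect of over 25% in size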
Target sequence (P00811 whole entry, looked up): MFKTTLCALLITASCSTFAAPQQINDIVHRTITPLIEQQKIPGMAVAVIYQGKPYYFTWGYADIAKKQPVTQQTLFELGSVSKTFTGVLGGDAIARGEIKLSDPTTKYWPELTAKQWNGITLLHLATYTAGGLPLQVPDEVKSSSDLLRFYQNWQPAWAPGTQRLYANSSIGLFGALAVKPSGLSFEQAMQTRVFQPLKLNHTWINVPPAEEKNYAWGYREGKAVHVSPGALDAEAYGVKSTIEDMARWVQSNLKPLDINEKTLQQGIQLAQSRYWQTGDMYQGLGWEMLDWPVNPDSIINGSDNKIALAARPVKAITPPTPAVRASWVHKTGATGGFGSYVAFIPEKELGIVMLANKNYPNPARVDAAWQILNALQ
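20 mM phosphate pH 7.0 + 0.01% (detergent screen) or 0.0001% Triton X-100; 5.3 nM AmpC reagent; cpd preinc 15 min RT; nitrocefin (800 uM stock) to start; A480 q20 s × 4 min; Activity was normalised to no-enzyme and no-compound control wells.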
AmpC no deterg: AmpC beta-lactamase inhibition without detergent; P00811; AmpC nitrocefin hydrolysis, absorbance 480 nm, 0.0001% Triton; Potency, µM (titrated, usually from 57.1 µM), without a hit: top-dose activity change, negative = inhibition, usual class: inhibitors; 330,000 tested, 0.52% active; AID 485341;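 further: plate controls were no compound for no effect and no enzyme for full effect; nearly all actives have a fitted effect of over 20% in size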
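20 mM phosphate pH 7.0 + 0.01% (detergent screen) or 0.0001% Triton X-100; 5.3 nM AmpC reagent; cpd preinc 15 min RT; nitrocefin (800 uM stock) to start; A480 q20 s × 4 min; Activity was normalised to no-enzyme and no-compound control wells.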
Sm TGR block: inhibitors of Schistosoma mansoni thioredoxin glutathione reductase; Potency, µM (highest dose often 114 µM), without a hit: at the top dose activity change, negative = inhibition, most hits filed as inhibitors; 360,000 tested, 3% active; purified TGR, DTNB reduction, TNB absorbance 405 nm; Q962Y6; AID 485364; further: nearly all actives have a fitted effect of over 60% in size
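First, TGR (20 nM dispensed) and NADPH were mixed with compound. Second, a 15 min room-temperature incubation followed. Third, further NADPH and then DTNB were added to start the reaction. Finally, TNB absorbance was monitored kinetically.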
AMA1-RON2 inh: inhibitors of Plasmodium falciparum AMA1-RON2 interaction. AlphaScreen AMA1-biotinylated RON2 peptide binding. Potency, µM (series often up to 58.2 µM), for the others: at the top dose activity change, negative = inhibition, actives largely listed as inhibitors. 360,000 tested, 0.2% active. AID 720542;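 further: 0% = vehicle wells and -100% = peptide control; nearly all actives have a fitted effect of over 45% in size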
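AMA1 (3D7) with his tag at 25 nM final met compounds first, then biotinylated RON2 peptide at 25 nM; detection used donor plus acceptor beads, 10 µg/mL apiece, read by AlphaScreen after 30 min at room temperature.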
Active calls of the source: *; ? = inconclusive; · = no result shown; [ ] = dose if it differs, or a comment. This is a sample that favours compounds with a hit; in the whole collection about 3.2% have one here. Unless noted, the call rests on the fitted dose curve; in most records, active means well fitted curve in the direction sought with a large enough effect; inconclusive means small, poorly fitted or top-dose-only effect, or another doubt; inactive means no such curve, though single readings can be large; an effect the other way counts as inactive or inconclusive. Unless noted, on the % scale 0 is the no-effect control and ±100 the full control effect; potency means the concentration at half of the fitted maximal effect.

SMILES	RE007 growth inh	AmpC inh detg	AmpC no deterg	Sm TGR block	AMA1-RON2 inh
Cc1ccc(Cl)cc1NC(=O)C(=O)NCCc1sc(-c2ccc(F)cc2)nc1C	·	13%	·	-1%	·
CC(C)(C)c1ccc(OCC(=O)NCc2ccco2)c(Br)c1	?	5%	23%	10µM*	20%
Nc1c(Cl)ncnc1N/N=C/c1ccccn1	?	?	-5%	?	-22%
COc1ccccc1NC(=O)CCn1cnc2ccccc2c1=O	·	-7%	0%	-2%	·
COc1cc(C(=O)NCC(c2cccs2)S(=O)(=O)c2cccs2)cc(OC)c1OC (centres undefined)	·	2%	·	?	·
CCOC(=O)CSc1n[nH]c(=S)s1	8%	2%	1%	?	53%
O=C1C(NS(=O)(=O)c2cccs2)=C(N2CCN(c3cccc(C(F)(F)F)c3)CC2)C(=O)c2ccccc21	-20%	-11%	-58%	23%	10µM*
Cc1oc(-c2ccccc2)nc1CNS(=O)(=O)c1ccc(Cl)cc1	·	-1%	·	6%	·
CCOc1ccc(CN(C)C(=O)CCl)cc1	-12%	?	-11%	16µM*	-7%
C/C(=N\Nc1nc(-c2ccc(C)cc2C)cs1)c1cc2ccccc2oc1=O	6%	?	20µM*	-14%	43%
CC(=O)[C@@H]1[C@@H]2C(=O)N(C3CCCCC3)C(=O)[C@@H]2C2c3ccccc3C=CN21 (some centres undefined)	·	?	16%	25µM*	·
CCOc1cc(S(=O)(=O)NCCc2c(C)[nH]c3ccc(C)cc23)ccc1F	·	12%	·	7%	·
COc1ccc(CCNc2nc3cc(OC)c(OC)cc3c3nc(-c4ccccc4)nn23)cc1OC	·	6%	·	-7%	·
CN(Cc1ccccc1)C(=O)[C@H]1CCC(=O)N1Cc1ccco1	-5%	2%	10%	16µM*	-4%
N#Cc1ccc(CSc2nnc(Cc3cccs3)n2Cc2ccco2)cc1	-23%	-12%	-12%	11µM*	-3%
COc1ccc(OC)c(Nc2c3ccccc3nc3ccccc23)c1	1%	1%	1%	-15%	20µM*
O=C(Nc1ccc(Cl)cn1)c1cccc2c(Br)cccc12	-10%	-9%	20µM*	-13%	11%
COc1cccc(NC(=O)CCC(=O)NCc2ccco2)c1	32%	1%	-9%	-11%	2%
Cc1ccc(CNC(=O)C(NS(=O)(=O)c2cccs2)C(C)C)cc1 (centres undefined)	3%	25%	-23%	9%	-4%
COc1cc(C2c3c(oc4cc(C)c(C)cc4c3=O)C(=O)N2CCCN2CCOCC2)ccc1O (centres undefined)	·	15%	·	35µM*	·
O=C(/C=C/c1ccco1)Nc1ccccc1C(=O)Nc1cccc(C(=O)O)c1	-9%	0%	-33%	25µM*	-2%
Cn1c(=O)[nH]c(=O)c2c1nc([N+](=O)[O-])n2Cc1ccccc1	6%	7%	-4%	1.8µM*	-8%
CC(C)N1C(=O)S/C(=C/c2ccc3c(c2)n(C)c(=O)n3C)C1=O	12%	1%	-28%	7%	7%
CCCN1C(=O)/C(=C/c2ccco2)SC1=Nc1ccc(OC)cc1	-15%	-4%	-39%	50µM*	-26%
Cc1ccc2c(=O)c(C(=O)c3cccc(Cl)c3)cn(CC(=O)Nc3ccccc3C(F)(F)F)c2n1	·	5%	·	26%	·
SMILES	RE007 growth inh	AmpC inh detg	AmpC no deterg	Sm TGR block	AMA1-RON2 inh
O=C1c2ccccc2NC(c2ccco2)N1NS(=O)(=O)c1ccccc1 (centres undefined)	?	-1%	-22%	-3%	-13%
CCOC(=O)CCSc1n[nH]c(=S)s1	2%	6%	-17%	18µM*	4%
N=Cc1c(O)n(-c2cccc(Cl)c2)c(=O)[nH]c1=O	3%	1%	-19%	-1%	22%
CCOC(=O)c1ccc2c(c1)N(Cc1ccc(F)cc1Cl)C(=O)c1ccccc1S2(=O)=O	·	1%	·	-10%	·
N#Cc1c(-c2ccccc2)cc(-c2ccco2)c(C#N)c1N	·	-5%	14µM*	2.8µM*	·
COc1ccc(N2C(=O)CS(=O)(=O)C23C(=O)N(Cc2c(F)cccc2Cl)c2ccccc23)cc1 (centres undefined)	·	19%	·	9%	·

Source: PubChem (National Center for Advancing Translational Sciences (NCATS))
